{"source": "PubChem BioAssay (NCATS)", "key": {"[1]": {"test": "NCATS anti-infectives library activity on HEK293 viability as a counter-qHTS vs the C. elegans viability qHTS (AID 1745854); also: % is scaled to controls: 0 for no effect and ±100 for the full control effect", "procedure,_shortened": "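Cytotoxicity counter-screen to a worm viability qHTS: CellTiter-Glo luminescence read 10 min after reagent addition. Compounds (final up to 41.7 uM, a 1:5 dilution series) incubated 24 hr at 37C with 1,500 HEK293 cells per well; digitonin control.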"}, "[2]": {"target": "Glutathione peroxidase 1 (Homo sapiens) (UniProt P07203)", "sequence (P07203 whole entry, looked up)": "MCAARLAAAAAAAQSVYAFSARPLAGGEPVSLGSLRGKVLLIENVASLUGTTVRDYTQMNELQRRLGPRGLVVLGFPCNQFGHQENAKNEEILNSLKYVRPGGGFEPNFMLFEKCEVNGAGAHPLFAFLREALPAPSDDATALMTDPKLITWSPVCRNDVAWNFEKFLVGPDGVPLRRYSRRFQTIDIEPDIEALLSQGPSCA", "test": "Primary qHTS Assay for Inhibitors of Recombinant Selenoprotein Glutathione Peroxidase 1 (GPX1) (AID 1845191); also: % is scaled to controls: 0 for no effect and ±100 for the full control effect; nearly all actives have a fitted effect of over 65% in size", "procedure,_shortened": "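GPX1 10 nM, GR 100 nM, GSH 1 mM, NADPH 0.5 mM, CHP 0.5 mM (final). 30-min cpd preincubation, RT. Ex340/Em450 read t=0, t=15 min.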"}, "[3]": {"target": "Phospholipid hydroperoxide glutathione peroxidase GPX4 (Homo sapiens) (UniProt P36969)", "sequence (P36969 whole entry, looked up)": "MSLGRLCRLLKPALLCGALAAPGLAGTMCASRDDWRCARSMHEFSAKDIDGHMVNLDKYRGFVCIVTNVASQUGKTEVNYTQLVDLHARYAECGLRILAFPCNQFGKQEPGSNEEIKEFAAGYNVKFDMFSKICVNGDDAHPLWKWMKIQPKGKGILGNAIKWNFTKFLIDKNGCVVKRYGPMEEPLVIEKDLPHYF", "test": "Primary qHTS Assay for Inhibitors of Recombinant Selenoprotein Glutathione Peroxidase 4 (GPX4) (AID 1845192); also: series mostly up to about 50 µM; % is scaled to controls: 0 for no effect and ±100 for the full control effect; nearly all actives have a fitted effect of over 65% in size", "procedure,_shortened": "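qHTS, GR-coupled: GPX4 200 nM + cpd 30 min RT → GSH 1 mM, NADPH 0.5 mM, GR 100 nM → CHP 0.5 mM start; fluor 340/450 at t0 and t15 min; no-enzyme wells as control.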"}, "[4]": {"target": "Estrogen receptor (Homo sapiens) (UniProt P03372)", "sequence (P03372 whole entry, looked up)": "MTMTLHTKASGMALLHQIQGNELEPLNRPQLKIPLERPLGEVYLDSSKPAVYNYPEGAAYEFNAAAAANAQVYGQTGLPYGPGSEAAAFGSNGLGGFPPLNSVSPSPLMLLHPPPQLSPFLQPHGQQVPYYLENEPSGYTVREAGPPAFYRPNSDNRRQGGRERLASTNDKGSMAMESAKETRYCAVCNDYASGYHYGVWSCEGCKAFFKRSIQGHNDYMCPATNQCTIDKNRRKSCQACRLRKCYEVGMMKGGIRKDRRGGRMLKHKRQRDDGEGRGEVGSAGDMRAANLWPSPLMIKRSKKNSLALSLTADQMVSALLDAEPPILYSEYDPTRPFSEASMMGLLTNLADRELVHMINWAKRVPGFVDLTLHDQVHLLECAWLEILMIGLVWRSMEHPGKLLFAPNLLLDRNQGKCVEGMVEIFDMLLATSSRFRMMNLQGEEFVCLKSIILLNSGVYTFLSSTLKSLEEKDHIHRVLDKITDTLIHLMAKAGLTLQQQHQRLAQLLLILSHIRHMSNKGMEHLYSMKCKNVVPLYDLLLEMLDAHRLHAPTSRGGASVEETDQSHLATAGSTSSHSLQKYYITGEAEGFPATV", "test": "qHTS assay for small molecule agonists of estrogen receptor alpha signaling (AID 588514; calls by dose curve;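 also: 0% = vehicle only and 100% = reference agonist; nearly all actives have a fitted effect of over 70% in size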)", "procedure,_shortened": "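EC50 and efficacy came from Hill fits of beta-lactamase reporter signal (CCF4 dye, 2 h at room temperature) scaled between DMSO and 20 nM 17-beta-estradiol. Agonist mode: HEK293 ER-alpha-UAS-bla cells in charcoal/dextran-stripped serum medium, 18 h compound exposure at 37 C.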"}, "[5]": {"target": "Glucocorticoid receptor (Homo sapiens) (UniProt P04150)", "sequence (P04150 whole entry, looked up)": "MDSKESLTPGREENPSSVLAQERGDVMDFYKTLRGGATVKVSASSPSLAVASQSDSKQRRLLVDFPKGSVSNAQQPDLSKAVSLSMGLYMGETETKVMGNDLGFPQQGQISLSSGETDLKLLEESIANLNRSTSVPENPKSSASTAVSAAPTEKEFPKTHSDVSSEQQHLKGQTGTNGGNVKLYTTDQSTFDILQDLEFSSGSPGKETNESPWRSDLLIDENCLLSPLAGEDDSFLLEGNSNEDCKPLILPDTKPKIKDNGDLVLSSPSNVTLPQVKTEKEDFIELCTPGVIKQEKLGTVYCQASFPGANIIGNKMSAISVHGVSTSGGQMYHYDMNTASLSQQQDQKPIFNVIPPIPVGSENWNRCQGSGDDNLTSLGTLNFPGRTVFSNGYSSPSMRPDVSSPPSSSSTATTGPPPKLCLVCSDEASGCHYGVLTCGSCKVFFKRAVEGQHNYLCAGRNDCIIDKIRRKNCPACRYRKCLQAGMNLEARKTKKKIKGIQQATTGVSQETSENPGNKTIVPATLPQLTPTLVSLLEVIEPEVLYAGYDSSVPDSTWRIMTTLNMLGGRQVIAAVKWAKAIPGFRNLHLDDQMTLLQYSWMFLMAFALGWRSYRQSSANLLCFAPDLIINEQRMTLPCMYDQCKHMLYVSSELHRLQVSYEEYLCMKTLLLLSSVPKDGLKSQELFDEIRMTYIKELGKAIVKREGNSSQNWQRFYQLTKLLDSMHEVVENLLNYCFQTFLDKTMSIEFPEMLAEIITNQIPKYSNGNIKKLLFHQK", "test": "qHTS assay for small molecule agonists of glucocorticoid receptor signaling (AID 588532; active = well fitted curve in the direction sought with a large enough effect in the signal ratio, with a control signal flat; the % refers to the signal ratio)", "conditions": "HeLa MMTV-bla, beta-lactamase ratio, agonist, 18 h; stronger effect = higher value; percent of dexamethasone control, DMSO zero", "procedure,_shortened": "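MMTV-bla HeLa, beta-lactamase reporter; medium with 1% charcoal/dextran-stripped FBS; cpds up to 92 uM, 18 h, 37 C; CCF4 readout 460/530 nm; Hill fit → EC50, efficacy vs 0.1 uM dexamethasone = 100%.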"}, "[6]": {"target": "Vitamin D3 receptor (Homo sapiens) (UniProt P11473)", "sequence (P11473 whole entry, looked up)": "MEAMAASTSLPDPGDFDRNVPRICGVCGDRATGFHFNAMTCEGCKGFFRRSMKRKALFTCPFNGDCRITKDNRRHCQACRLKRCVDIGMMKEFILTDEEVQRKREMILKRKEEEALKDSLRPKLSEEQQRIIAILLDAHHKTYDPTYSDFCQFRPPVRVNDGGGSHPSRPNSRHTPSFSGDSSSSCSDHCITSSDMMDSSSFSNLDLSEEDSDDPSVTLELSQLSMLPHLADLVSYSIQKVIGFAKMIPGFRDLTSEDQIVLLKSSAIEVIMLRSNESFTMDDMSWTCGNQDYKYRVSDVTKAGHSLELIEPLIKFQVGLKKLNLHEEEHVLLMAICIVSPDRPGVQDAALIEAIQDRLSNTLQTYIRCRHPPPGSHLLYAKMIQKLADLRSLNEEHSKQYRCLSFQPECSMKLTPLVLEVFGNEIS", "test": "qHTS assay for small molecule antagonists of vitamin D receptor signaling (AID 588541; calls by dose curve;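 also: receptor activated by calcitriol during compound treatment; series mostly up to about 77 µM; % is scaled to controls: 0 for no effect and ±100 for the full control effect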)", "procedure,_shortened": "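VDR-UAS-bla HEK293T cells (2000/well, 2% charcoal-stripped FBS) were treated with titrated compounds plus 1-alpha,25-dihydroxyvitamin D3 (50 nM or 3 nM final) for 16 h at 37 C. CCF4 beta-lactamase fluorescence was read; Hill fits gave IC50.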"}, "[7]": {"target": "Vitamin D3 receptor (Homo sapiens) (UniProt P11473)", "test": "qHTS assay for small molecule agonists of vitamin D receptor signaling (AID 588543; calls by dose curve)", "procedure,_shortened": "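Reporter cells (HEK293T, VDR-UAS-bla) were seeded in medium with 2% charcoal-stripped serum and incubated 5 h, then compounds in concentration series were added for 16 h at 37 °C. Stimulation was scaled between DMSO basal and 50 nM 1α,25-dihydroxyvitamin D3.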"}, "[8]": {"test": "qHTS assay for small molecule agonists of retinoid X receptor alpha signaling (AID 588544)", "conditions": "HEK293T RXRa-UAS-bla, beta-lactamase reporter, 18 h; 530 nm emission"}, "[9]": {"target": "Thyroid hormone receptor beta (Homo sapiens) (UniProt P10828)", "sequence (P10828 whole entry, looked up)": "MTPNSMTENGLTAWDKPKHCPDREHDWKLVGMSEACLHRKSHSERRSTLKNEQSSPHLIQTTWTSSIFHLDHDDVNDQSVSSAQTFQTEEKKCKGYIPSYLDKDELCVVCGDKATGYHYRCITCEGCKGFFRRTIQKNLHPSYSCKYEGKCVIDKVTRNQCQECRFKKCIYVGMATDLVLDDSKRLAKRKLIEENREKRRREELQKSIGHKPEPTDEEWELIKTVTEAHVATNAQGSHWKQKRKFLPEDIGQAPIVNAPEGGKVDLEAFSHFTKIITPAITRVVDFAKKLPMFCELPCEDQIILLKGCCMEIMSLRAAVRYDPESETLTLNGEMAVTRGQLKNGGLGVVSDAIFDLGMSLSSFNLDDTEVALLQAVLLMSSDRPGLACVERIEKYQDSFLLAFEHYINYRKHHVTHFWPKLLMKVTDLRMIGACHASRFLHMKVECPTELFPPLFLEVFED", "test": "qHTS assay for small molecule agonists of thyroid hormone receptor beta signaling (AID 588545; calls by dose curve)", "procedure,_shortened": "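HEK 293 TR-UAS-bla; agonist mode; 18 hrs, 37 C; CCF4, ex 405/em 460 and 530 nm; norm. T3 10 nM = 100%, DMSO = 0%; Hill fit → EC50, efficacy.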"}, "[10]": {"test": "qHTS assay for small molecule antagonists of retinoid X receptor alpha signaling (AID 588546; active = well fitted inhibition curve with a large enough effect in the signal ratio, with a control signal flat, not every such curve was filed as active; the % refers to the signal ratio; also: % is scaled to controls: 0 for no effect and ±100 for the full control effect)", "conditions": "HEK293T RXRa-UAS-bla, beta-lactamase ratio, antagonist mode; measured here: W530 green channel, cytotoxicity proxy", "procedure,_shortened": "(§1)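 Beta-lactamase reporter inhibition, read as CCF4 fluorescence ratio (ex 405, em 460/530 nm) after 2 h at RT. HEK293T UAS-bla cells, 2500/well, were stimulated with 9-cis-RA at 500 or 100 nM final alongside test compound for 18 h at 37 C.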"}, "[11]": {"target": "Retinoic acid receptor RXR-alpha (Homo sapiens) (UniProt P19793)", "sequence (P19793 whole entry, looked up)": "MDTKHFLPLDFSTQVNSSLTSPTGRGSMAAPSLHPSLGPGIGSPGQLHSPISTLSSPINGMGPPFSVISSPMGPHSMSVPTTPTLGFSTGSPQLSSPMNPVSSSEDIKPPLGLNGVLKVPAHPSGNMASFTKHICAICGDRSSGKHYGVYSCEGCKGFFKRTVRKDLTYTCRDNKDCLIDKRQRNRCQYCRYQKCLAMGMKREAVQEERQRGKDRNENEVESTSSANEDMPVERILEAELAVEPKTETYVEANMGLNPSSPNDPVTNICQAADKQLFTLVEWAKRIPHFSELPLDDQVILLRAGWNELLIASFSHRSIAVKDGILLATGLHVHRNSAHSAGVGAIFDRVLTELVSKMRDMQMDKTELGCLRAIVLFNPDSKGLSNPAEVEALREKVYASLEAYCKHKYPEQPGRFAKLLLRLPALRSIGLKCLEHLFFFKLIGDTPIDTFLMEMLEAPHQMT", "test": "qHTS assay for small molecule antagonists of retinoid X receptor alpha signaling (AID 588546)", "conditions": "HEK293T RXRa-UAS-bla, beta-lactamase ratio, antagonist mode", "procedure,_shortened": "as §1"}, "[12]": {"test": "qHTS assay for small molecule activators of the p53 signaling pathway (AID 651743; active = well fitted activation curve with a large enough effect in the signal ratio, not every such curve was filed as active; the % refers to the signal ratio)", "conditions": "HCT-116 p53RE-bla, beta-lactamase FRET ratio, 16 h; activation: stronger effect = higher value", "procedure,_shortened": "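Agonist-mode quantitative HTS in HCT-116 cells carrying a p53-response-element beta-lactamase reporter; 16 h compound treatment at 37 C, then FRET substrate loading for 2 h at room temperature and fluorescence read.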"}, "[13]": {"test": "qHTS assay for environmental chemicals that activate the Aryl hydrocarbon Receptor (AhR) signaling pathway (AID 651777)", "conditions": "1A2-DRE human hepatoma cells, luciferase, 24 h; activation: stronger effect = higher value", "procedure,_shortened": "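Reporter gene assay: hepatoma cells with DRE/CYP1A2-luciferase, 24 hr compound incubation at 37 C, 5% CO2, luminescence after One-Glo (30 min, RT).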"}, "[14]": {"target": "Peroxisome proliferator-activated receptor alpha (Homo sapiens) (UniProt Q07869)", "sequence (Q07869 whole entry, looked up)": "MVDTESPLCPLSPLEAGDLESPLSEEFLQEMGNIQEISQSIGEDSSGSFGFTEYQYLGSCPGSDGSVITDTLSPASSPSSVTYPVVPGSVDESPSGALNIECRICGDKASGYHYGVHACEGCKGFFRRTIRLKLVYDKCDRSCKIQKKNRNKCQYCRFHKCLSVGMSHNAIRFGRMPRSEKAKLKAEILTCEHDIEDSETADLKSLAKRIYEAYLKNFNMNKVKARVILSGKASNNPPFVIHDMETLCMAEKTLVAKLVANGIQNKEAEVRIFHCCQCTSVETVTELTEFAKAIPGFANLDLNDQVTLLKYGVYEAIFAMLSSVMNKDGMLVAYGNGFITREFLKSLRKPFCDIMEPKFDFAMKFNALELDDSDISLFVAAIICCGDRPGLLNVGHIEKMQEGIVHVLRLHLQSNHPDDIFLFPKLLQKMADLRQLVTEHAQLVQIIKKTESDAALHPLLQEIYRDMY", "test": "qHTS assay for small molecule agonists of the peroxisome proliferator-activated receptor alpha (PPARalpha) signaling pathway (AID 651778)", "conditions": "PathHunter PPARalpha complementation, chemiluminescence, 6 h; max response: stronger effect = higher value", "procedure,_shortened": "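Cells plated at 2,000/well and held overnight at 37 C, 5% CO2, then compound added by pin tool for 6 hr; after PathHunter detection reagent and 60 min at room temperature, chemiluminescence from enzyme complementation was read.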"}, "[15]": {"test": "qHTS assay for small molecule agonists of the antioxidant response element (ARE) signaling pathway measured by Nrf2-dependant transcriptional activity - cell viability counter screen (AID 720653; active = well fitted curve in the direction sought with a large enough effect in the repeat runs; an effect the other way counts as inactive or inconclusive)", "conditions": "ARE-bla HepG2 viability, CellTiter-Glo ATP luminescence, 16 h; max response: stronger effect = lower value", "procedure,_shortened": "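ARE-bla HepG2 cells (2,000/well) rested 5 hrs at 37C/5% CO2, then exposed to compounds in DMSO for 16 hrs. Viability was read in the same wells as intracellular ATP by luminescence, 30 min at room temperature after reagent addition.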"}, "[16]": {"test": "qHTS assay for cell viability of HEK293 cells (AID 743288)", "conditions": "ATP luminescence (CellTiter-Glo), 18 h; max response: stronger effect = lower value", "procedure,_shortened": "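Viable-cell counts were inferred from luciferase-based ATP content in HEK293 cells seeded at 2,000/well, pre-incubated ≥5 h, then dosed with DMSO-solubilised compounds for 18 h at 37 C.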"}, "[17]": {"test": "qHTS assay for cell viability of the p53RE-bla HCT-116 cell line (AID 743292)", "procedure,_shortened": "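ATP-based luminescence, 16 h compound exposure at 37 C, p53RE-bla HCT-116 cells at 4,000/well.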"}, "[18]": {"test": "NCATS anti-infectives library activity on the primary C. elegans qHTS viability assay (AID 1745855; calls by dose curve)", "procedure,_shortened": "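GFP read-out by 488 nm laser cytometry at day 0, 3 and 7, gated on object perimeter, area and peak intensity, scored viability of PE254-GFP-FLuc worms exposed to compound in S medium with bacterial capsules at 21 °C.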"}, "[19]": {"target": "Nuclear receptor subfamily 1 group I member 2 (Rattus norvegicus) (UniProt Q9R1A7)", "sequence (Q9R1A7 whole entry, looked up)": "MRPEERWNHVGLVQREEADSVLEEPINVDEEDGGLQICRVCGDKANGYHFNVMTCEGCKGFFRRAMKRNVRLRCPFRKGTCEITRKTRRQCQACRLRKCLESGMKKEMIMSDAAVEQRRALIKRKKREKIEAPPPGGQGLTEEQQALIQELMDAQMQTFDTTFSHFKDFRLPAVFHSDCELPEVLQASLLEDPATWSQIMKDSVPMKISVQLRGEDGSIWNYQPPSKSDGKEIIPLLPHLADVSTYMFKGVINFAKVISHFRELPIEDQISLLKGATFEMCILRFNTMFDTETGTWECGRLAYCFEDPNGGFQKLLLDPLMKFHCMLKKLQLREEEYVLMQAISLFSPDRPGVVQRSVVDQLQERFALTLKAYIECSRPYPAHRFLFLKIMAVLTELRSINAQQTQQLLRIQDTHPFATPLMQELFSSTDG", "test": "qHTS assay for small molecule activators of the rat pregnane X receptor (rPXR) signaling pathway (AID 651751; call rule not given here)", "conditions": "rPXR reporter cells, luciferase (One-Glo), 24 h"}, "[20]": {"test": "qHTS assay for small molecule activators of the human pregnane X receptor (PXR) signaling pathway (AID 720659; call rule not given here)"}}, "note": "Records with an inconclusive call do not appear. Calls of active or inactive are those of the source. Unless noted, calls follow the shape of the dose curve; as a rule, active = well fitted curve in the direction sought with a large enough effect; inconclusive = small, poorly fitted or top-dose-only effect, or another doubt; inactive = no such curve, though single readings can be large; an effect the other way counts as inactive or inconclusive. For Potency in this document: potency is read from the fitted curve at half-maximal effect."}
{"smiles": "C[C@H]1[C@H](OC(=O)CCC(=O)O)O[C@@H]2O[C@@]3(C)CC[C@H]4[C@H](C)CC[C@@H]1[C@@]24OO3", "values": [{"measurement": "Potency", "setting": "[1]", "result": "inactive"}, {"measurement": "Potency", "setting": "[2]", "result": "inactive"}, {"measurement": "Potency", "setting": "[3]", "result": "inactive"}]}
{"smiles": "O=C(O[C@@H]1Cc2c(O)cc(O)cc2O[C@@H]1c1cc(O)c(O)c(O)c1)c1cc(O)c(O)c(O)c1", "values": [{"measurement": "Potency", "setting": "[4]", "result": "inactive"}, {"measurement": "activation", "setting": "[5]", "result": "4.83% (inactive)"}, {"measurement": "outcome", "setting": "[6]", "result": "inactive"}, {"measurement": "outcome", "setting": "[7]", "result": "inactive"}, {"measurement": "max response", "setting": "[8]", "result": -0.202, "unit": "%"}, {"measurement": "outcome", "setting": "[9]", "result": "inactive"}, {"measurement": "max response", "setting": "[10]", "result": -13.5, "unit": "%"}, {"measurement": "max response", "setting": "[11]", "result": "-1.14% (inactive)"}, {"measurement": "activation", "setting": "[12]", "result": "-1.73% (inactive)"}, {"measurement": "activation", "setting": "[13]", "result": "-3.33% (inactive)"}, {"measurement": "max response", "setting": "[14]", "result": "-1.73% (inactive)"}, {"measurement": "max response", "setting": "[15]", "result": "-12.8% (inactive)"}, {"measurement": "max response", "setting": "[16]", "result": "-1.55% (inactive)"}, {"measurement": "Potency", "setting": "[17]", "result": "inactive"}, {"measurement": "Potency", "setting": "[1]", "result": "inactive"}, {"measurement": "Potency", "setting": "[18]", "result": "163 nM (active)"}, {"measurement": "max response", "setting": "[19]", "result": "-1.38% (inactive)"}, {"measurement": "outcome", "setting": "[20]", "result": "inactive"}]}
